From PubChem BioAssay (Tox21)
Results filed as inconclusive are left out. Entries that show only a call come without a potency. Activity calls are given as the source filed them. Unless noted, calls follow the shape of the dose curve; as a rule, active = well fitted curve in the direction sought with a large enough effect in the repeat runs; inconclusive = weak or mixed curves; inactive = no such curve, though single readings can be large; an effect the other way counts as inactive or inconclusive.

How the values were obtained:
[1] = molecular target: Aryl hydrocarbon receptor (Homo sapiens) (UniProt P35869); assay: qHTS assay to identify small molecule that activate the aryl hydrocarbon receptor (AhR) signaling pathway (AID 743085); also: nearly all actives have a fitted effect of over 15% in size; also: potency is read from the fitted curve at half-maximal effect;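 as to activation: HG2L7.5c1 human HepG2 liver cells with stably integrated DRE-driven firefly reporter; series mostly up to about 70 µM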
Chain of Aryl hydrocarbon receptor (Homo sapiens) (P35869 whole entry, looked up): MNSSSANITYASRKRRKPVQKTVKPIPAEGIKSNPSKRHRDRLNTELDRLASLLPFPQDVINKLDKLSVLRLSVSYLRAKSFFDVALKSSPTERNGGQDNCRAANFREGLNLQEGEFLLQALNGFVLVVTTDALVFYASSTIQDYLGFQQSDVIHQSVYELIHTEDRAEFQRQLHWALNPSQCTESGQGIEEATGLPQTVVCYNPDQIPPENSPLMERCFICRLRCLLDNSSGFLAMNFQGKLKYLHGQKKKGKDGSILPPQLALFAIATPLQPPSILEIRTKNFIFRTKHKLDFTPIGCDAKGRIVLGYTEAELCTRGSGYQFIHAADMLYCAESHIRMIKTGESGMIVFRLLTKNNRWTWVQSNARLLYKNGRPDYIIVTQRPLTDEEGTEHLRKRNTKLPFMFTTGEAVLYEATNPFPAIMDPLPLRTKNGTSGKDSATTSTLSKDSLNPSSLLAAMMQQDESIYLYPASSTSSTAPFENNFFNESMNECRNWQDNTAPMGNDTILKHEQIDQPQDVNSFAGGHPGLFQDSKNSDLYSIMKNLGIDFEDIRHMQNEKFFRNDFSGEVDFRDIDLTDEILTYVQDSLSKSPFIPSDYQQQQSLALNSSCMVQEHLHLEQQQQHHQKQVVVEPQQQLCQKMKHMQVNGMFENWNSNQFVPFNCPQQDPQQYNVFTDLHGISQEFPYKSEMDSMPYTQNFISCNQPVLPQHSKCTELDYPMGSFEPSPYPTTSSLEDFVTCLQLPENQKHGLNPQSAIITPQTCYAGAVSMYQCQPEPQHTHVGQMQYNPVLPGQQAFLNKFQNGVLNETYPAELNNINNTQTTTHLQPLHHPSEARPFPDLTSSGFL
How it was run: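 Compounds were tested in HepG2 hepatocellular carcinoma cells harbouring a stably integrated luciferase gene under control of 20 DREs. Increased reporter signal after 24 h treatment at 37C was taken as AhR activation.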

[2] = qHTS assay to identify small molecule that activate the aryl hydrocarbon receptor (AhR) signaling pathway - cell viability counter screen (AID 743086);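 also: HepG2 liver cells carrying the AhR DRE luciferase reporter; series mostly up to about 70 µM; nearly all actives have a fitted effect of over 45% in size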
How it was run: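 HepG2-AhR-luc (HG2L7.5c1) cells, 4000/well, treated 24 h at 37 C with compound; viability measured as CellTiter-Fluor fluorescence after 30 min in the same wells as the luciferase read.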

[3] = molecular target: Peroxisome proliferator-activated receptor gamma (Homo sapiens) (UniProt P37231); assay: qHTS assay to identify small molecule agonists of the peroxisome proliferator-activated receptor gamma (PPARg) signaling pathway (AID 743094; active = well fitted activation curve with a large enough effect in the signal ratio in the repeat runs, not every such curve was filed as active; the % refers to the signal ratio)
Chain of Peroxisome proliferator-activated receptor gamma (Homo sapiens) (P37231 whole entry, looked up): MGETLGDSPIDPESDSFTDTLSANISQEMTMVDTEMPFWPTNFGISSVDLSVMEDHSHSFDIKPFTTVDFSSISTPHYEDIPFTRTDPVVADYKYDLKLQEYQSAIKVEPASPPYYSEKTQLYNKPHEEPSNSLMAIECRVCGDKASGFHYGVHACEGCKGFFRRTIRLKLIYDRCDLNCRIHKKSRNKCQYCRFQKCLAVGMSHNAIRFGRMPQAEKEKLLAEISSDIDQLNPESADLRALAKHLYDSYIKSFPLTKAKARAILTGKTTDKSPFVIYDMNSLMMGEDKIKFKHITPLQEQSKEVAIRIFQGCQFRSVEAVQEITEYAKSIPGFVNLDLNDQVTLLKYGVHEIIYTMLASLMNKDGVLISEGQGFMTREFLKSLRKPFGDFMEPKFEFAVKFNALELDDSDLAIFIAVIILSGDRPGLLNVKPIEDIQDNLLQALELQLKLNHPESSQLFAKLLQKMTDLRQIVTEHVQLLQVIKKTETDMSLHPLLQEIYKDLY
How it was run: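 Beta-lactamase FRET fluorescence was the read-out after a 1 h room-temperature substrate step, following 17 h compound treatment at 37C of HEK293H cells expressing a UAS-driven bla reporter responsive to PPARg.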

[4] = qHTS assay to identify small molecule antagonists of the peroxisome proliferator-activated receptor gamma (PPARg) signaling pathway - cell viability counter screen (AID 743194); also: nearly all actives have a fitted effect of over 55% in size
How it was run: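 Cytotoxicity counter screen in PPARg-bla HEK293H cells, same wells as reporter assay. Compounds plus 50 nM rosiglitazone (final) for 17 h at 37 C, then viability read by CellTiter-Glo luminescence.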

[5] = qHTS assay for small molecule agonists of the antioxidant response element (ARE) signaling pathway - cell viability counter screen (AID 743203; calls by dose curve; also: nearly all actives have a fitted effect of over 55% in size)
How it was run: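 HepG2 cells carrying ARE-driven beta-lactamase; 2,000 cells/well; 5 hrs plating; compound pinned from DMSO; 16 hrs 37C/5% CO2; CellTiter-Glo added; 30 min RT; luminescence.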

[6] = qHTS assay for small molecule activators of the heat shock response signaling pathway - cell viability counter screen (AID 743209); also: nearly all actives have a fitted effect of over 50% in size
How it was run: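 Luminescence from CellTiter-Glo, added after the beta-lactamase FRET read, gave the viability signal. Cells were HSE-bla HeLa treated with DMSO-dissolved compounds for 5 h at 37 C following overnight plating.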

[7] = qHTS assay for small molecule activators of the heat shock response signaling pathway (AID 743210; active = well fitted activation curve with a large enough effect in the signal ratio in the repeat runs, with a control signal flat, not every such curve was filed as active; the % refers to the signal ratio; also: series mostly up to about 63 µM)
How it was run: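 HSE-bla HeLa cells (beta-lactamase reporter under heat shock response elements), plated overnight, then exposed to compounds 5 h at 37 C; LiveBLAzer B/G FRET substrate added, 2.5 h at room temperature, fluorescence intensity read.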

[8] = qHTS assay to identify small molecule agonists of the farnesoid-X-receptor (FXR) signaling pathway - cell viability counter screen (AID 743218); also: nearly all actives have a fitted effect of over 45% in size
How it was run: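 HEK 293T FXR-bla cells; 5 h pre-incubation, 16 h compound exposure at 37 C; LiveBLAzer substrate 2 h RT, then CellTiter-Glo 30 min RT, luminescence.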

[9] = qHTS assay to identify small molecule antagonists of the farnesoid-X-receptor (FXR) signaling pathway - cell viability counter screen (AID 743221; active = well fitted cell-killing curve with a large enough effect in the repeat runs, not every such curve was filed as active; also: nearly all actives have a fitted effect of over 50% in size)
How it was run: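 Multiplexed counter screen: viability of FXR-bla HEK 293T cells under agonist stimulation by chenodeoxycholic acid (50 uM, final) and test compound for 16 h at 37 C, measured by CellTiter-Glo luminescence in the reporter wells.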

[10] = molecular target: Peroxisome proliferator-activated receptor gamma (Homo sapiens) (UniProt P37231); assay: qHTS assay to identify small molecule antagonists of the peroxisome proliferator-activated receptor gamma (PPARg) signaling pathway (AID 743191; calls by dose curve; also: series mostly up to about 63 µM; nearly all actives have a fitted effect of over 30% in size)
How it was run: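 GeneBLAzer PPARg UAS-bla HEK293H cells, 5 h post-plating, exposed to compounds 17 h at 37C. LiveBLAzer B/G FRET substrate added for 1 h at room temperature; beta-lactamase reporter read by fluorescence intensity.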

[11] = qHTS assay for small molecule agonists of the antioxidant response element (ARE) signaling pathway (AID 743202; active = well fitted activation curve with a large enough effect in the signal ratio in the repeat runs, not every such curve was filed as active; the % refers to the signal ratio; also: potency is read from the fitted curve at half-maximal effect)
How it was run: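 ARE-bla HepG2 cells (beta-lactamase reporter under the antioxidant response element), plated 5 hours, then exposed to compounds 16 hours at 37 C. LiveBLAzer B/G FRET substrate added for 2 hours at room temperature; fluorescence intensity read.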

[12] = qHTS assay to identify small molecule agonists of the peroxisome proliferator-activated receptor delta (PPARd) signaling pathway - cell viability counter screen (AID 743211); also: nearly all actives have a fitted effect of over 55% in size
How it was run: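 Counter screen for cytotoxicity run in parallel with the PPARd reporter screen. Beta-lactamase reporter HEK293H cells exposed to compounds 17 h; ATP-based CellTiter-Glo luminescence quantified viability.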

[13] = molecular target: Peroxisome proliferator-activated receptor delta (Homo sapiens) (UniProt Q03181); assay: qHTS assay to identify small molecule agonists of the peroxisome proliferator-activated receptor delta (PPARd) signaling pathway (AID 743212; calls by dose curve)
Chain of Peroxisome proliferator-activated receptor delta (Homo sapiens) (Q03181 whole entry, looked up): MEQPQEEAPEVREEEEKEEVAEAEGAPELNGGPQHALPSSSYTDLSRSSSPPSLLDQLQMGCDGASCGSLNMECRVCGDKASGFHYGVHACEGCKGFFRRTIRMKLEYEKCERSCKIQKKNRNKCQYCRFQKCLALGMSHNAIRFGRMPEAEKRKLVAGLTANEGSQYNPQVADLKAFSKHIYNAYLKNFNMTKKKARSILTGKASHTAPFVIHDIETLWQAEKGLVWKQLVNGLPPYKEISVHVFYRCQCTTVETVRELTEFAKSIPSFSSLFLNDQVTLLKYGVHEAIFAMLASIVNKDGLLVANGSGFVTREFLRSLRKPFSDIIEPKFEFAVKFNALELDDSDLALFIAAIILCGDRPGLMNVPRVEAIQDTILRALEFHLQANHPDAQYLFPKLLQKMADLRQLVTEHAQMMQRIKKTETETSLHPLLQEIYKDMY
How it was run: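 GeneBLAzer UAS-bla HEK293H cells carrying a PPARδ construct were exposed to compounds at 37 °C. Beta-lactamase activity was read by FRET fluorescence after 2 h at room temperature with LiveBLAzer B/G substrate.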

[14] = qHTS assay to identify small molecule antagonists of the peroxisome proliferator-activated receptor delta (PPARd) signaling pathway - cell viability counter screen (AID 743213); also: nearly all actives have a fitted effect of over 50% in size
How it was run: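 Agonist-stimulated (L165041, 300 nM final) HEK293H PPARd UAS-bla cells are exposed to compounds for 17 h at 37 C, and ATP-based luminescence (CellTiter-Glo) from the same wells reports cytotoxicity.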

[15] = molecular target: Bile acid receptor (Homo sapiens) (UniProt Q96RI1); assay: qHTS assay to identify small molecule antagonists of the farnesoid-X-receptor (FXR) signaling pathway (AID 743217; active = well fitted inhibition curve with a large enough effect in the signal ratio in the repeat runs, not every such curve was filed as active; the % refers to the signal ratio)
Chain of Bile acid receptor (Homo sapiens) (Q96RI1 whole entry, looked up): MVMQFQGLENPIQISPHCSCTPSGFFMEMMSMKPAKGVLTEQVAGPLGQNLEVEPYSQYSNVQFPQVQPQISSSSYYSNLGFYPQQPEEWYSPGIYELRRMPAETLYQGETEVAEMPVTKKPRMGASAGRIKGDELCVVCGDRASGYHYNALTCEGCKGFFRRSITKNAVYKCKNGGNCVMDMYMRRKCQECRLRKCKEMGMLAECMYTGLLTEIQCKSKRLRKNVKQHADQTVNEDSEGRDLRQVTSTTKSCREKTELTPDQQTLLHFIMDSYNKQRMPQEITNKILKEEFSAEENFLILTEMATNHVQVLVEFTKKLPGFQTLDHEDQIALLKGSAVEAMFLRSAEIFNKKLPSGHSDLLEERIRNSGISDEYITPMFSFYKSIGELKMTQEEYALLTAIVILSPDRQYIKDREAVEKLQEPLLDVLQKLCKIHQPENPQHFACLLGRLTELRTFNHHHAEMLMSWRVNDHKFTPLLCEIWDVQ
How it was run: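 HEK 293T FXR-UAS-bla, 5000 cells/well; compound + CDCA 50 uM final; 16 h, 37 °C; B/G FRET substrate 2 h RT; fluorescence.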

[16] = molecular target: Bile acid receptor (Homo sapiens) (UniProt Q96RI1); assay: qHTS assay to identify small molecule agonists of the farnesoid-X-receptor (FXR) signaling pathway (AID 743220; active = well fitted activation curve with a large enough effect in the signal ratio in the repeat runs, not every such curve was filed as active; the % refers to the signal ratio)
How it was run: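 Beta-lactamase reporter under UAS control in GeneBLAzer FXR HEK 293T cells (5000/well) measured with LiveBLAzer FRET substrate after 2 h at room temperature. Compound exposure lasted 16 h at 37C.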

[17] = molecular target: Vitamin D3 receptor (Homo sapiens) (UniProt P11473); assay: qHTS assay to identify small molecule agonists of the vitamin D receptor (VDR) signaling pathway (AID 743222; calls by dose curve)
Chain of Vitamin D3 receptor (Homo sapiens) (P11473 whole entry, looked up): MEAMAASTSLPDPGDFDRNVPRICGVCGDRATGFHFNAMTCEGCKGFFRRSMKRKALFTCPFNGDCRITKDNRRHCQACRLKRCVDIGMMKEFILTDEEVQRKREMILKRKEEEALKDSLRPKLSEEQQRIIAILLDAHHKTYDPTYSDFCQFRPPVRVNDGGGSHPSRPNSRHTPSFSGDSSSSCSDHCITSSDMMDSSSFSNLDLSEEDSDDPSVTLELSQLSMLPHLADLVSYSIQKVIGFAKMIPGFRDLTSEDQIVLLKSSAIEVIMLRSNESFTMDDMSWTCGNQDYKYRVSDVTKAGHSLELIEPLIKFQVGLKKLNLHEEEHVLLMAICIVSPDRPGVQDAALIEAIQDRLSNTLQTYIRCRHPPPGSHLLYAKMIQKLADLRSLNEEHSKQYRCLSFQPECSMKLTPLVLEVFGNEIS
How it was run: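 VDR-bla cells, 2,000/well; 4 h preincubation 37C; cpd (DMSO) 16 h; LiveBLAzer B/G substrate 2 h RT; fluorescence intensity read.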

[18] = molecular target: Vitamin D3 receptor (Homo sapiens) (UniProt P11473); assay: qHTS assay to identify small molecule antagonists of the vitamin D receptor (VDR) signaling pathway (AID 743223; active = well fitted inhibition curve with a large enough effect in the signal ratio in the repeat runs, not every such curve was filed as active; the % refers to the signal ratio)
How it was run: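 Cells carrying a VDR-driven beta-lactamase reporter (VDR-bla) were co-treated with compound and 3 nM final 1alpha,25-dihydroxyvitamin D3 for 16 h at 37C; reporter activity was measured as FRET substrate fluorescence after 2 h at room temperature.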

[19] = qHTS assay to identify small molecule agonists of the vitamin D receptor (VDR) signaling pathway - cell viability counter screen (AID 743224); also: series mostly up to about 63 µM; nearly all actives have a fitted effect of over 50% in size
How it was run: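 Luminescence from CellTiter-Glo, read after 30 min at room temperature, reports viability of VDR-bla cells treated with compounds for 16 h at 37C in the wells used for the beta-lactamase FRET read.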

[20] = molecular target: Peroxisome proliferator-activated receptor delta (Homo sapiens) (UniProt Q03181); assay: qHTS assay to identify small molecule antagonists of the peroxisome proliferator-activated receptor delta (PPARd) signaling pathway (AID 743215; active = well fitted inhibition curve with a large enough effect in the signal ratio in the repeat runs, not every such curve was filed as active; the % refers to the signal ratio; also: series mostly up to about 62 µM)
How it was run: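 Read-out is beta-lactamase FRET fluorescence, measured 2 h after substrate addition at room temperature. Beforehand, UAS-bla HEK293H cells carrying the PPARd reporter were exposed to compounds with L165041 at 300 nM final for 17 h at 37 C.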

Row | SMILES | Potency [1] | Potency [2] | outcome [3] | Potency [4] | Potency [5] | Potency [6] | Potency [7] | Potency [8] | Potency [9] | Potency [10] | Potency [11] | Potency [12] | outcome [13] | Potency [14] | outcome [15] | Potency [16] | outcome [17] | outcome [18] | Potency [19] | Potency [20]
1 | C[C@@H]1[C@H](O)[C@@H](C)/C=C/C=C\C=C\C=C\C=C\C=C\C=C\[C@H](O[C@@H]2O[C@H](C)[C@@H](O)[C@H](N)[C@@H]2O)C[C@@H]2O[C@](O)(C[C@@H](O)C[C@@H](O)[C@H](O)CC[C@@H](O)C[C@@H](O)CC(=O)O[C@H]1C)C[C@H](O)[C@H]2C(=O)O (stereo in doubt) | inactive | inactive | inactive | inactive | inactive | inactive | inactive | inactive | inactive | – | – | – | – | – | – | – | – | – | – | –
2 | CC(C)(C)C1(CCc2ccc(Cl)cc2)CO1 (configuration not stated) | inactive | inactive | – | inactive | inactive | inactive | inactive | inactive | inactive | inactive | inactive | inactive | inactive | inactive | inactive | inactive | inactive | inactive | inactive | –
3 | CC1=CC[C@@]23C[C@@H]1C(C)(C)[C@@H]2CC[C@H]3C | inactive | inactive | – | – | inactive | inactive | inactive | inactive | inactive | inactive | inactive | inactive | – | inactive | – | – | – | – | inactive | –
4 | COC(OC)OC | inactive | inactive | – | inactive | inactive | inactive | inactive | inactive | inactive | – | inactive | inactive | – | inactive | – | – | inactive | inactive | inactive | –
5 | COC1CCC=CO1 (configuration not stated) | inactive | inactive | – | inactive | inactive | inactive | inactive | inactive | inactive | – | inactive | inactive | inactive | – | – | – | – | – | inactive | inactive
6 | CC(=O)OC(C)C[N+](C)(C)C (configuration not stated) | inactive | inactive | – | inactive | inactive | inactive | inactive | inactive | inactive | – | inactive | – | inactive | inactive | – | – | inactive | inactive | inactive | inactive
7 | CCCCCC | inactive | inactive | – | inactive | inactive | inactive | inactive | inactive | – | – | inactive | inactive | – | inactive | inactive | inactive | – | – | inactive | –
8 | C[C@H](CS)C(=O)N1CCC[C@H]1C(=O)O | inactive | inactive | – | inactive | inactive | inactive | inactive | inactive | inactive | – | inactive | – | – | – | – | – | – | – | – | –
9 | CC(=O)OCC(C)C | inactive | inactive | – | inactive | inactive | inactive | inactive | inactive | inactive | inactive | inactive | inactive | – | inactive | – | – | inactive | inactive | inactive | –
10 | O=NN(CCCl)C(=O)NCCCl | inactive | inactive | – | – | inactive | inactive | inactive | inactive | – | inactive | – | inactive | inactive | – | – | – | – | – | – | inactive
11 | COC(=O)CC(C(C)=O)C(=O)OC (configuration not stated) | inactive | inactive | inactive | inactive | inactive | – | inactive | inactive | inactive | – | – | – | inactive | – | inactive | inactive | inactive | – | inactive | inactive
12 | CC(C)c1ccc(C#N)cc1 | inactive | inactive | – | inactive | inactive | – | inactive | inactive | inactive | inactive | inactive | inactive | inactive | inactive | – | – | inactive | inactive | inactive | inactive
13 | Cc1ccc(Cl)cc1N | inactive | inactive | – | inactive | inactive | inactive | inactive | inactive | inactive | inactive | inactive | inactive | inactive | inactive | inactive | inactive | inactive | inactive | inactive | inactive
14 | COc1ccc(-c2cc(=S)ss2)cc1 | 29.8 µM (active) | – | – | inactive | inactive | inactive | – | inactive | inactive | inactive | 13.3 µM (active) | inactive | – | inactive | – | – | – | inactive | inactive | –
15 | CCCCCCC(CO)CCCC (configuration not stated) | inactive | inactive | – | – | – | inactive | inactive | – | inactive | – | inactive | inactive | inactive | inactive | – | – | inactive | inactive | inactive | inactive
16 | O=C(O)c1ccc(O)cc1O | – | inactive | inactive | inactive | inactive | inactive | inactive | inactive | inactive | inactive | inactive | inactive | inactive | inactive | inactive | inactive | inactive | inactive | inactive | –
17 | CCCCCc1ccco1 | inactive | inactive | – | inactive | – | – | – | inactive | inactive | – | – | – | inactive | inactive | – | inactive | inactive | – | – | inactive
18 | CCN(CC)CCOC(=O)C(c1ccccc1)c1ccccc1 | – | inactive | inactive | inactive | inactive | inactive | inactive | inactive | inactive | inactive | inactive | inactive | inactive | – | inactive | inactive | inactive | – | inactive | inactive
